Reference: PubChem BioAssay (NCI)
Values joined by “and” are separate entries in the source; they are usually repeats but may differ in a detail not shown here. Identical values can stand only once. Compounds without any hit were thinned out: in the full panel of roughly 83,000, 20% have a hit.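 Assay: single dose, 48 h. Readout: percent growth (0 = no net growth; negative = cell death). Active: <10.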 Active and inactive are the calls of the source.

Legend:
Assay in all cases: NCI-60 one-dose screen, 48 h (100 = growth as untreated, 0 = no growth, -100 = all killed)
[1] = tested on: HCT-15 colon
[2] = tested on: HT29 colon
[3] = tested on: SNB-75 CNS
[4] = tested on: SNB-19 CNS
[5] = tested on: U251 CNS; details: 10 µM unless noted
[6] = tested on: PC-3 prostate
[7] = tested on: SK-MEL-5 melanoma
[8] = tested on: UACC-62 melanoma
[9] = tested on: LOX IMVI melanoma; details: 10 µM unless noted
[10] = tested on: SK-MEL-28 melanoma
[11] = tested on: SK-MEL-2 melanoma
[12] = tested on: EKVX NSCLC; details: 10 µM unless noted
[13] = tested on: SN12C renal
[14] = tested on: UO-31 renal
[15] = tested on: TK-10 renal
[16] = tested on: CAKI-1 renal
[17] = tested on: CCRF-CEM leukemia; details: 10 µM unless noted
[18] = tested on: MOLT-4 leukemia
[19] = tested on: ACHN renal; details: 10 µM unless noted
[20] = tested on: A498 renal; details: 10 µM unless noted

Measured: growth

CS/C(=C\c1ccc(C(=O)c2ccc(C)cc2)n1C)S(C)=O (stereo not drawn)
inactive: [1]; 10 µM 87.6% | [1]; 100 µM 55.1% | [2]; 10 µM 94% | [2]; 100 µM 81.2% | [3]; 10 µM 96.1% | [3]; 100 µM 100% | [4]; 10 µM 91.3% | [4]; 100 µM 77.5% | [5] 74.7% [100 µM] | [6]; 10 µM 76.6% | [6]; 100 µM 71.1% | [7]; 10 µM 81.2% | [7]; 100 µM 36.5% | [8]; 10 µM 83.3% | [8]; 100 µM 61.4% | [9] 99.4% | [10]; 10 µM 84.7% | [10]; 100 µM 74.9% | [11]; 10 µM 98.8% | [11]; 100 µM 81.4% | [12] 63.8% [100 µM] | [13]; 10 µM 82% | [13]; 100 µM 80.9% | [14]; 10 µM 92.2% | [14]; 100 µM 57.8% | [15]; 10 µM 108% | [15]; 100 µM 87% | [16]; 10 µM 75.5% | [16]; 100 µM 63.2% | [17] 72.5% [100 µM] | [18]; 10 µM 93.9% | [18]; 100 µM 66.8%

CCOC(=O)c1ccc(C(=N)N)cc1
inactive: [1]; 10 µM unless noted 103% | [2]; 10 µM unless noted 106% | [3]; 10 µM unless noted 100% | [4]; 10 µM unless noted 113% | [5] 100% | [6]; 10 µM unless noted 89.6% | [7]; 10 µM unless noted 107% | [8]; 10 µM unless noted 108% | [9] 97.9% | [10]; 10 µM unless noted 120% | [11]; 10 µM unless noted 113% | [12] 103% | [13]; 10 µM unless noted 117% | [14]; 10 µM unless noted 91.8% | [15]; 10 µM unless noted 105% | [19] 126% | [16]; 10 µM unless noted 97.6% | [20] 98.6% | [17] 103% | [18]; 10 µM unless noted 109%

C#CCOC(=O)C(N)CS (stereo not drawn)
inactive: [1]; 10 µM unless noted 100% | [2]; 10 µM unless noted 110% | [3]; 10 µM unless noted 81.9% | [4]; 10 µM unless noted 99.7% | [5] 101% | [6]; 10 µM unless noted 90.5% | [7]; 10 µM unless noted 104% | [8]; 10 µM 88.5% | [8]; 100 µM 87.6% and 90.2% | [9] 101% | [10]; 10 µM unless noted 94.9% | [11]; 10 µM unless noted 115% | [12] 92.9% | [13]; 10 µM unless noted 87.2% | [14]; 10 µM unless noted 82.5% | [15]; 10 µM 107% | [15]; 100 µM 103% and 107% | [19] 98.8% | [16]; 10 µM unless noted 99.9% | [17] 107% | [18]; 10 µM unless noted 108%

CCN(CC)C(CC(=O)c1ccccc1)C(=O)c1ccccc1 (stereo not drawn)
inactive: [1]; 10 µM unless noted 64.6% | [2]; 10 µM unless noted 95.1% | [3]; 10 µM unless noted 114% | [4]; 10 µM unless noted 98.4% | [5] 93.7% | [6]; 10 µM unless noted 101% | [7]; 10 µM unless noted 94.5% | [8]; 10 µM unless noted 99.7% | [9] 88.6% | [10]; 10 µM unless noted 118% | [11]; 10 µM unless noted 110% | [12] 98.2% | [13]; 10 µM unless noted 93.4% | [14]; 10 µM unless noted 84.1% | [15]; 10 µM unless noted 70.2% | [19] 71.2% | [16]; 10 µM unless noted 101% | [20] 75.1% | [17] 30.4% | [18]; 10 µM unless noted 27.9%

COc1ccc2oc3c(ccc[n+]3C)c(=O)c2c1
inactive: [1]; 10 µM unless noted 100% | [2]; 10 µM unless noted 96.6% | [3]; 10 µM unless noted 100% | [4]; 10 µM unless noted 97.9% | [5] 93.6% | [6]; 10 µM unless noted 93.1% | [7]; 10 µM unless noted 99.4% | [8]; 10 µM unless noted 92.6% | [9] 99.9% | [10]; 10 µM unless noted 103% | [11]; 10 µM unless noted 99.6% | [12] 93.3% | [13]; 10 µM unless noted 110% | [14]; 10 µM unless noted 91.9% | [15]; 10 µM unless noted 97.6% | [19] 99.1% | [16]; 10 µM unless noted 98.2% | [20] 95.7% | [17] 110% | [18]; 10 µM unless noted 103%

Cc1cc(NC(=O)NC(=O)c2ccccc2N(C)C)ccc1Oc1ncc(Br)cn1
4.54% (active) and 17.5% (inactive): [17]
-17% (active) and 56.7% (inactive): [19]
-10.1% (active) and 25.9% (inactive): [6]; 10 µM unless noted
-15.9% (active) and 17% (inactive): [2]; 10 µM unless noted
-31% (active) and 31% (inactive): [1]; 10 µM unless noted
active: [5] -43.4% | [7]; 10 µM unless noted 2.16% and 0.678%
inactive: [4]; 10 µM unless noted 29.2% and 42.7% | [8]; 10 µM unless noted 30.4% and 37% | [9] 27.3% and 49.7% | [10]; 10 µM unless noted 68.1% | [11]; 10 µM unless noted 48% and 60.5% | [12] 47.7% and 42.5% | [13]; 10 µM unless noted 51.6% and 51.3% | [14]; 10 µM unless noted 24.2% and 56.1% | [15]; 10 µM unless noted 36.5% and 63.1% | [16]; 10 µM unless noted 25.9% and 38.2% | [20] 15.2% and 10.6% | [18]; 10 µM unless noted 19.5% and 26.5%
-28.2% (active) and 12.9% (inactive): [3]; 10 µM unless noted
